Test results reported in PubChem BioAssay AID2728 (Broad Institute, 2010).
Some of the results follow. Results filed as inconclusive are left out. Unmarked numbers belong to inactive results.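 The calls were made as follows: active = every replicate shows growth inhibition above 50%; inconclusive = at least half but not all replicates above 50% inhibition; inactive = under half of replicates above 50% inhibition.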

Assay: V. harveyi growth suppression by OD600 – strain BB721, absorbance OD600, cytotoxicity control for AI-2 quorum sensing inhibitors, confirmation (AID 2728)
Details: Vibrio harveyi BB721 growth, 9 h, at 7.5 µM, stronger effect = higher value

First: O=C1COc2ccc(S(=O)(=O)Nc3ccc(OC(F)(F)F)cc3)cc2N1
Second: Cc1ccc(NS(=O)(=O)c2ccc3c(c2)NC(=O)CO3)cc1
The growth inhibition of the first is higher: 55% for the first, 18.2% for the second.

Going from `CC(CNc1ccc([N+](=O)[O-])cc1)NC(=O)c1ccccc1Br` (stereo unspecified) to `Cc1nn(CC(=O)Nc2ccc(F)cc2)c(=O)c2ccccc12`, the growth inhibition rises from -16.1% to 0.351%.

First: Cc1ccc(Oc2cnn(-c3ccccc3)c(=O)c2Br)cc1
Second: CC(C)(C)c1ccc(OC2=CS(=O)(=O)c3ccccc32)cc1
The growth inhibition of the first is lower: 4.98% for the first, 26.8% for the second.

Going from `O=C(COc1ncnc2ccccc12)NC(=O)NCc1ccccc1` to `Cc1ccccc1NC(=O)CCOc1ccccc1`, the growth inhibition falls from 27.2% to -7.16%.

First: Cc1cccc(CSc2ccc(-c3cccs3)nn2)c1
Second: COC(=O)c1ccc(SCc2ccccc2)nc1
The growth inhibition of the first is higher: -12.7% for the first, -21% for the second.

Going from `O=C(Cn1cnc2ccccc2c1=O)Nc1cccc(S(=O)(=O)N2CCCCC2)c1` to `O=C(Nc1ccc(F)c(Cl)c1)C1CCN(S(=O)(=O)c2cccnc2)CC1`, the growth inhibition rises from 14% to 14.5%.

First: Cc1ccc(NC(=O)C2CC2c2ccccc2)cc1 (stereo unspecified)
Second: COc1ccc(/C(N)=N/OC(=O)Cc2ccccc2)cc1
The growth inhibition of the first is higher: 7.3% for the first, -4.72% for the second.

Compared with `N/C(=N\OC(=O)CCc1ccccc1)c1cccnc1`, `CCOC(=O)c1nn(-c2cccc(C)c2)cc1C(=O)c1ccccc1` is lower in growth inhibition: 0.547% for the first, -7.63% for the second.

Compared with `CN(Cc1cnccn1)C(=O)c1cc(COc2cccc(C(F)(F)F)c2)on1`, `Cc1cc(CN(C)C(=O)c2cc(COc3ccc(C)c(C)c3)on2)n[nH]1` is higher in growth inhibition: 18.2% for the first, 28.4% for the second.

Compared with `Cc1cc(C(=O)OCC(=O)Nc2ccc(F)c(F)c2)c(C)o1`, `Cc1ccsc1C(=O)OCC(=O)c1cc2ccccc2o1` is higher in growth inhibition: -6.2% for the first, 4.04% for the second.

First: CCOc1ccc(/C=N/NC(N)=S)cc1
Second: S=C(NCc1ccc(Cl)cc1)NC1CCCCC1
The growth inhibition of the first is higher: 18% for the first, 12.8% for the second.

First: CC(=O)c1cccc(OCc2cc(C(=O)NC(C)Cc3cccnc3)no2)c1 (stereo unspecified)
Second: O=C(c1cc(-c2cccc(O)c2)on1)N1CCc2ccccc2C1
The growth inhibition of the first is higher: 8.38% for the first, 2.13% for the second.

Compared with `Cc1ccc(Cc2nc(-c3cccc(C)c3)no2)cc1`, `COC(=O)C1CCN(C(=O)c2ccc3oc(Cc4ccc(Cl)cc4)nc3c2)CC1` is lower in growth inhibition: 19.7% for the first, 19.1% for the second.

First: O=C(COC(=O)C1CCCCC1)Nc1ccc([N+](=O)[O-])cc1
Second: O=C(CCC(=O)c1cccs1)Nc1nc2ccccc2s1
The growth inhibition of the first is lower: -40.8% for the first, -0.412% for the second.

First: O=C(/C=C/c1ccc2c(c1)OCCO2)c1ccc(O)cc1
Second: O=C(/C=C/c1ccc2c(c1)OCO2)NCc1ccc(F)cc1
The growth inhibition of the first is lower: -21.7% for the first, 16.5% for the second.

Work on `COc1cccc(NC(=O)NCc2ccc(F)cc2)c1` yielded a growth inhibition of -16.1%.
